Source: PubChem BioAssay AID602413 (Johns Hopkins Ion Channel Center, 2012)
Among all 1,200 compounds or so, about 150 (12%) were called active.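 Rule for the calls: active = ratio at least 3 SD above the weak peptide control, stable starting fluorescence, no direct agonism earlier; inactive = the rest.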 These entries were drawn from the full list.

Target: Mas-related G-protein coupled receptor member X1 (Homo sapiens) (UniProt Q96LB2)
Assay: MrgX1 positive allosteric modulators, duplicate retest, confirmation, HEK293 cells, Fluo-4 calcium flux (AID 602413);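 note: compound followed by low BAM8-22 agonist challenge near EC20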
Conditions: MrgX1-HEK293, Fluo-4 calcium fluorescence, FDSS, at 10 µM; active compounds read high

Mas-related G-protein coupled receptor member X1 (Homo sapiens), sequence (Q96LB2 whole entry, looked up): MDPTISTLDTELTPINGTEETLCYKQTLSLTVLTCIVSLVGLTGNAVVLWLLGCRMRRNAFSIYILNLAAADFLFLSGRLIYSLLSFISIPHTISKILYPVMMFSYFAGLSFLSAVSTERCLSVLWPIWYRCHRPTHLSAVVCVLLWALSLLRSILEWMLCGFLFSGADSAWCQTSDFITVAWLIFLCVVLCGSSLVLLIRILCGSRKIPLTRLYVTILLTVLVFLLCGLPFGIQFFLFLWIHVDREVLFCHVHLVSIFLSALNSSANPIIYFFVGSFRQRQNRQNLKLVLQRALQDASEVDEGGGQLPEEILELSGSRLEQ

Row | SMILES | activation (ratio percentage)
1 | Cc1ccc2c(c1)c1ncnc(N3CCc4ccccc4C3)c1n2C | inactive
2 | O=C1C(Cc2ccc(O)cc2)NC(=S)N1Cc1ccccc1 (centres undefined) | inactive
3 | O=C(c1ccc(OC2CCN(C(=O)c3cccnc3)CC2)cc1)N1CCCCCC1 | inactive
4 | COC(=O)Cc1cc(=O)n(-c2nc3ccccc3s2)[nH]1 | inactive
5 | Cc1nc2ccccc2cc1OCc1ccc(F)cc1 | inactive
6 | CCOc1ccc(C2=CC(c3ccccc3)n3ncnc3N2)cc1 (centres undefined) | inactive
7 | OCCn1c(-c2ccccc2)csc1=Nc1ccccc1 | inactive
8 | Cc1occc1C(=O)Nc1nnc(-c2ccncc2)s1 | inactive
9 | COC(=O)Cn1c(O)c(N=NC(=O)OC)c2ccccc21 | inactive
10 | O=C(Oc1ccc(C(=S)N2CCOCC2)cc1)c1ccc(F)cc1 | inactive
11 | CCOc1ccc(NC(=O)N2CC=C(n3c(=O)[nH]c4ccccc43)CC2)cc1 | inactive
12 | CCc1ccc(N(CC(=O)Nc2sc3c(c2C(=O)OC)CCCC3)S(C)(=O)=O)cc1 | inactive
13 | CCOCc1nnc(NC(=O)CCC2CCCCC2)s1 | inactive
14 | COc1ccc(Nc2nnc(C)c3ccccc23)cc1 | inactive
15 | Fc1cccc(Cl)c1COc1ccc(-c2nnco2)cc1 | inactive
16 | COC(=O)c1c(NC(=O)CN(c2ccc(C)c(C)c2)S(C)(=O)=O)sc2c1CCCC2 | inactive
17 | Cc1ccc(N/C(N)=N/c2nc(C(F)(F)F)cc(C(F)(F)F)n2)cc1 | inactive
18 | Cc1ccnc(NC(=O)C(C)N2C(=O)c3ccccc3C2=O)c1 (centres undefined) | inactive
19 | Cc1ccc(S(=O)(=O)N(C)c2nc3ccccc3n3c(C(C)C)nnc23)cc1 | 27.8% (active)
20 | CCC(C)Sc1nc(C)nc2c1c(=O)n(C)c(=O)n2C (centres undefined) | inactive

Row | SMILES | activation (ratio percentage)
21 | O=C(Nc1ccccc1N1CCCCC1)c1ccc2nccnc2c1 | 11.5% (active)
22 | COc1ccc(C2SCCN2S(=O)(=O)c2ccccc2)cc1OC (centres undefined) | inactive
23 | Cc1ccc2nc(Nc3ccccc3)cc(C)c2c1 | inactive
24 | CCOc1ccc2nc(/N=C/c3nc(-c4ccccc4)oc3O)sc2c1 | inactive
25 | NC(=O)c1c(Nc2nc3c(F)cccc3s2)sc2c1CCCC2 | 15.4% (active)
26 | Cc1cccc(NC(=O)C(C)N2C(=O)C3C4CC(C(Br)C4Br)C3C2=O)c1 (centres undefined) | 11.6% (active)
27 | Cc1nonc1C1CCCN1Cc1nc(-c2ccc(F)cc2F)oc1C (centres undefined) | inactive
28 | Cc1c(C(=O)N2CCCc3ccccc32)sc2nc(-c3ccccc3)cn12 | inactive
29 | Cc1nn(C(=O)c2ccoc2C)c(N)c1-c1ccccc1 | inactive
30 | O=C(Nc1cccc(Cl)c1)c1cncn1-c1ccc(F)cc1 | inactive
31 | O=C(COC(=O)c1ccc(NS(=O)(=O)c2cccs2)cc1O)Nc1ccc(F)cc1 | inactive
32 | CC(C)CNc1ncnc2c1cnn2Cc1ccc(Cl)cc1 | inactive
33 | COc1cc(C)c(C)cc1S(=O)(=O)N1CCCc2ccccc21 | 12.4% (active)
34 | Cc1ccc(OC(=O)c2cc3ccccc3o2)cc1 | inactive
35 | Cc1ccc2c(C)c(C(=O)N(C)CCC3CCCCO3)oc2c1C (centres undefined) | inactive
36 | O=C(c1cccc(S(=O)(=O)Nc2ccccc2Cl)c1)N1CCN(C(=O)c2ccco2)CC1 | inactive
37 | COc1ccc(C(=O)NC(=S)NC2CCCCC2)cc1 | inactive
38 | COc1cc(C(F)(F)F)nc2c(Br)c(C(C)(C)C)nn12 | inactive
39 | O=C(Nc1ccccc1N1CCOCC1)c1csc2c1CCCC2 | inactive
40 | O=C(Nc1nc2c(F)cc(F)cc2s1)C1COc2ccccc2O1 (centres undefined) | inactive

Row | SMILES | activation (ratio percentage)
41 | CCOC(=O)N1CCN(C(=O)COCc2cc(-c3ccc4c(c3)OCO4)on2)CC1 | inactive
42 | COc1ccc(NC(=O)c2cc(-c3ccc(C)o3)nc3ccccc23)cc1 | inactive
43 | Brc1ccccc1C1Nc2cccc3cccc(c23)N1 | inactive
44 | CC(=O)N1c2ccc(S(=O)(=O)N3CCCC(C(=O)Nc4cccc(Cl)c4)C3)cc2CC1C (centres undefined) | inactive
45 | COc1ccc(OC)c(Nc2nc3ccccc3n3cnnc23)c1 | inactive
46 | CCN(c1cccc(C)c1)S(=O)(=O)c1ccc(-c2coc(C)n2)cc1 | inactive
47 | Nc1cc(OC(=O)c2ccccc2Br)nn1S(=O)(=O)c1ccccc1 | inactive
48 | Cc1c(C(=O)N2CCN(c3ccc(F)cc3)CC2)oc2c1C(=O)CCC2 | inactive
49 | Cc1ccc(-n2cnc3ncnc(-c4ccccc4)c32)cc1 | inactive
50 | Cc1cc2ncn(CCCCOc3ccccc3)c2cc1C | inactive
51 | COc1cccc(-c2cnc(OC(C)(C)C)nc2OC(C)(C)C)c1 | inactive
52 | COc1ccc(-c2cc(C(F)(F)F)nc(S(C)(=O)=O)n2)cc1OC | inactive
53 | CC(C)CC(=O)N/C(N)=N/c1nc2ccccc2s1 | inactive
54 | Cc1cccc(Cn2cnc3c(N)c(C)c(C)cc32)c1 | inactive
55 | CC1(C)CC2CC(C)(CN2c2ncnc3ccc(Br)cc23)C1 (centres undefined) | 29.4% (active)
56 | Nc1ccc(Oc2ccc(Cl)cc2)cc1 | inactive
57 | COCCNC(=O)C1CCN(S(=O)(=O)c2ccc3c(c2)OCCO3)CC1 | inactive
58 | CN1/C(=C\C=C2\N=C(c3ccc(F)cc3)OC2=O)C(C)(C)c2ccccc21 | inactive
59 | COc1ccc(Cc2nc(-c3ccccn3)no2)cc1OC | inactive
